# NS1 function inh: qHTS Assay for Inhibitors of Influenza NS1 Protein Function. Potency, µM (series often up to 46.1 µM). actives 0.4% (n = 270,000); calls by dose curve; note: actives are rising curves; nearly all actives have a fitted effect of over 50% in size
#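 Compounds were scored for reversing the slow growth caused by influenza A NS1 in S. cerevisiae, measured by optical density at 600 nm. Assay medium contained 2% galactose at pH 6.0; NS1-free yeast of the same strain were the positive control.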
# Pf growth 96h: Primary qHTS for delayed death inhibitors of the malarial parasite plastid, 96 hour incubation | P. falciparum luciferase reporter growth, 96 h | Potency, µM (titrated, usually from 28.7 µM), hits mostly inhibitors | actives 6.9% (n = 320,000) | AID 504834, 2011
#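 Two-generation exposure (96 h) targets delayed-death phenotype. Reporter parasites carrying integrated firefly luciferase, in red cells at 2% hematocrit and 0.05% parasitemia final, kept at 37 C, 5% CO2; luminescence loss indicates inhibition.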
# Shiga inhibitor: A qHTS for Small Molecule Inhibitors of Shiga Toxin; Vero cells, Shiga toxin protein synthesis inhibition reporter; inhibition, % at 38.7 µM; actives 9.2% (n = 290,000); AID 2315, 2010; in the data active = inhibition mostly above about 28%, no sharp cut-off; inactive = mostly below about 43%
# Pf growth 48h: Primary qHTS for delayed death inhibitors of the malarial parasite plastid, 48 hour incubation. P. falciparum luciferase growth in erythrocytes, 48 h. Potency, µM (series often up to 28.7 µM), usual class: inhibitors. actives 5.9% (n = 310,000)
#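 Erythrocytes infected with P. falciparum carrying an integrated firefly luciferase reporter (2% hematocrit, 0.1% parasitemia final) were exposed to compounds in RPMI 1640 with 0.5% Albumax at 37 C, 5% CO2. Growth inhibition was scored as reduced luminescence.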
# Cycloheximide cs: Cycloheximide Counterscreen for Small Molecule Inhibitors of Shiga Toxin. cell reporter, cycloheximide protein synthesis inhibition counterscreen. max response, %. actives 12% (n = 300,000); in the data active = max response mostly above about 13%, no sharp cut-off; inactive = mostly below about 14%; note: read at 38.3 µM for the half of the compounds with a filed dose
# SARS PLpro yeast: qHTS of Yeast-based Assay for SARS-CoV PLP | Potency, µM (top dose mostly 32.9 µM), usual class: activators | S. cerevisiae expressing SARS-CoV PLpro, growth rescue | actives 0.19% (n = 330,000); calls by dose curve; note: nearly all actives have a fitted effect of over 55% in size
# Hits are given with their value; - = inactive; ? = inconclusive; . = no result given; + = active, no number; [ ] = another dose, or the depositor's remark. Rows were chosen to be rich in hits. Some 21% of all compounds tested hit in one or more screens of this group. Unless noted, calls come from the whole dose curve; as a rule, active = well fitted inhibition curve with a large enough effect; inconclusive = small, poorly fitted or top-dose-only effect, or another doubt; inactive = no such curve, though single readings can be large or run the other way.
SMILES,NS1 function inh,Pf growth 96h,Shiga inhibitor,Pf growth 48h,Cycloheximide cs,SARS PLpro yeast
Cc1c(C)n(CCCN(C)C)c2ncnc(Nc3ccc(F)cc3)c12,-,-,-,-,-,-
CN(C)CCCN(C(=O)c1ccc2c(c1)CCCC2)c1nc2c(F)cccc2s1,-,?,24,9.3µM,17,-
CC(C)CCN1C(=O)c2ccc(C(=O)NCC3CCCO3)cc2C1=O (stereo unspecified),-,4.15µM,-,-,-,-
COc1ccc2c(c1)CC/C2=N\NC(=O)c1ccccc1,-,-,75,-,64,-
Cc1ccc(CNC(=O)CSCc2ccccc2F)cc1,.,?,-,-,39,-
CC(C)C[C@@H](NC(=O)[C@@H](Cc1ccccc1)NC(=O)c1cnccn1)B(O)O,.,0.034µM,.,0.12µM,.,.
CS(=O)(=O)c1ccc(Cl)c(NC(=O)c2cc(S(=O)(=O)N3CCOCC3)ccc2N2CCCC2)c1,.,13.1µM,.,?,.,-
COc1ccccc1C(O)(C(=O)NNc1cccc(C)c1)c1ccccc1OC,-,2.6µM,-,-,-,-
OC(CNCc1ccccc1Cl)C(F)(F)F (stereo unspecified),-,-,-,-[5.75 µM],-,-
C[C@H]1CN([C@@H](C)CO)C(=O)c2cc(NS(=O)(=O)c3ccc(Cl)cc3)ccc2O[C@@H]1CN(C)CC1CCCCC1,.,.,.,.,.,-
Brc1ccc(-c2csc(-c3ccncc3)n2)cc1,-,-,41.6,?,-,-
CSc1ccc(/C=C/C(=O)c2ccc(O)cc2)cc1,-,?,91,-,44,-
C[C@H](O)[C@@H](C(=O)N1CCN(C(=O)OC(C)(C)C)CC1)n1cc(CCCCNC(=O)OC(C)(C)C)nn1,-,-,-,-,-,-
O=C(NC12CC3CC(CC(C3)C1)C2)c1cccc(OC(F)F)c1,-,-,72,?,42,-
COc1ccc(C(=O)N=c2sc3ccccc3n2C)cc1,-,-,107,-,53,-
CN(C)CCn1c(=O)n(Cc2ccccc2)c(=O)c2c3c(sc21)CCCCC3,-,?,-,-,-,-
Cc1ccc(C(=O)Nc2ccc(N3CCOCC3)nc2)cc1,-,-,75,-,20,-
C/C(=N\Nc1nc(C)cc(-c2ccccc2)n1)c1cccc(N)c1,-,?,23,?,16,-
O=C(CSc1ncn[nH]1)Nc1ccc(S(=O)(=O)Nc2ncccn2)cc1,.,-,-,-,-,-
COc1ccc2c(c1)CC/C2=N\OC(=O)c1cccc(C)c1,-,-,139,?,52,-
CCOc1ccccc1NC(=O)n1ncc2c(C)cccc21,-,-,-,-,-,-
O=C(Nc1ccc(Br)cc1)C1C2C=CC3(O2)C1C(=O)N(CCN1CCCCC1)C3C(=O)NC1CCCCC1 (stereo unspecified),-,?,-,?,-,-
Cc1cc(C)n(CC(O)COc2ccccc2Br)n1 (stereo unspecified),-,?,-,-,-,-
O=C(CCCOc1ccc(Cl)cc1Cl)NCCc1ccccn1,-,-,38.9,-,30.5,-
COc1ccccc1C(=O)NNC(=O)c1cccc(Br)c1,-,-,.,-,35,-
SMILES,NS1 function inh,Pf growth 96h,Shiga inhibitor,Pf growth 48h,Cycloheximide cs,SARS PLpro yeast
COc1cccc(N2C(N)=NC(N)=NC2(C)C)c1,-,-,-,0.13µM,-,-
CC(=O)Nc1ccc(-c2csc(Nc3ccccn3)n2)cc1,-,-,52,-,48,-
CN([C@@H](Cc1ccc(OS(=O)(=O)c2cccc3cnccc23)cc1)C(=O)N1CCN(c2ccccc2)CC1)S(=O)(=O)c1cccc2cnccc12,?,1µM,-,0.93µM,-,-
Nc1c(-c2ccc(Cl)cc2)cnc2c(-c3ccccc3)cnn12,-,-,89,-[0.00184 µM],36,-
COC(=O)c1cccc(-n2c(C)cc(C=O)c2C)c1C,-,?,48.6,-,19.4,-
CN1CCN(c2ccc(NC(=O)c3ccc(Cl)cc3)cn2)CC1,.,?,-,?,42,-
c1ccn2c(SCc3ccc4c(c3)OCO4)nnc2c1,-,-,113.6,-,40.3,-
NC(=O)c1cc([N+](=O)[O-])ccc1NCCc1ccccc1,-,13µM,-,-,+,-
CCOc1ccc(N(CC(=O)Nc2ccc(Br)cc2)S(C)(=O)=O)cc1,-,?,54,-,30,-
CC(C(=O)NCc1ccco1)n1cc([N+](=O)[O-])cn1 (stereo unspecified),.,-,-,-,-,-
COc1cc(/C=C2\C(=N)N3N=C(N4CCOCC4)SC3=NC2=O)ccc1OC(=O)c1ccccc1,-,?,-,-,-,-
C=CCNc1nc2c(c(=O)[nH]c(=O)n2C)n1Cc1cccc(C)c1,-,-,-,-,-,-
COc1ccc(N2C(N)=NC(N)=NC2(C)C)cc1,-,?,-,0.033µM,-,-
CSc1ccccc1NC(=O)C1CCCN(S(C)(=O)=O)C1 (stereo unspecified),-,-,-,-,-,-
O=C(Cn1nc(C(=O)O)c2ccccc2c1=O)c1cc(F)ccc1F,-,-,-,-,-,-
N/C(=N\OC(=O)c1ccccc1Cl)c1ccncc1,-,-,71,-,17,-
Cc1cc(S(=O)(=O)N2CCCC(C(=O)Nc3ccc(C(=O)O)cc3)C2)ccc1Cl (stereo unspecified),-,-,-,-,-,-
N/C(=N\OC(=O)c1ccc(Cl)cc1[N+](=O)[O-])c1cccnc1,-,?,55.6,-,44.5,-
C=C1/C(=C\C=C2/CCC[C@]3(C)[C@@H]([C@H](C)/C=C/[C@@H](O)C4CC4)CC[C@@H]23)C[C@@H](O)C[C@@H]1O,.,-,.,-,.,.
Cc1cc(Nc2ccc(F)c(F)c2)nc(-c2ccccc2O)n1,-,?,-,?,-,-
CCCCCCn1c(=O)[nH]c2c(c1=O)CCC2,-,-,-,-,-,-
Cc1ccc(NC(=O)CSc2nnc(-c3n[nH]c4ccccc34)n2-c2ccccc2)c(C)c1,-,?,-,?,-,-
O=C(CCNC(=O)C1CCN(S(=O)(=O)c2ccccc2)CC1)NCc1ccc(Cl)cc1Cl,-,?,-,-,-,-
Cc1ccc(-c2cc(C(=O)N3CCCC3)no2)cc1,-,-,+,-,-,-
Oc1cccc2c(NC(=S)Nc3ccc(SC(F)F)cc3)cccc12,-,-,134.9,-,82.3,-
Cc1nn(C)cc1/C=N/NC(=O)Cn1nnc(N)n1,-,-,-,-,-,-
CCC(CO)[n+]1c(C)cc(/C=C2\Sc3ccccc3N2Cc2ccccc2)cc1C (stereo unspecified),-,?,-,0.37µM,-,-
CCOc1cccc2cc(-c3nnc(NCc4ccco4)s3)c(=O)oc12,-,?,40,-,-,-
Cc1ccc2nsnc2c1S(=O)(=O)Nc1cccc2cccnc12,.,.,-,.,-,.
